Source: PubChem BioAssay (EPA / NIEHS)
Inconclusive results are not listed. More than one record can exist for a structure, and the calls need not agree. The source made the active and inactive calls. How the source made its calls: active means hit-call score of the fitted dose curve at least 0.9, where 1 is the maximum; inconclusive means response in the unintended direction; inactive means score below 0.9.

Experiments:
[1] = tested on: guinea pig Muscarinic, Peripheral (Mperiperal) Receptor, Non-selective Binding, gene 100379235; assay: NVS_GPCR_gMPeripheral_NonSelective: NovaScreen (NVS) G Protein-Coupled Receptor Assay for guinea pig Muscarinic, Peripheral (Mperiperal) Receptor, Non-selective Binding (AID 2283250)
In short: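 Screened in duplicate at 25 uM, hits retested in concentration series to 50 uM max, using bladder membrane radioligand displacement from guinea pig. Filtration and scintillation counting 1 h post-dose, fitted relative to DMSO.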

[2] = target: guinea pig Opioid, Kappa 1 Receptor (OpiateK), OPRK1 (gene 100135587) (UniProt P41144); assay: NVS_GPCR_gOpiateK: NovaScreen (NVS) G Protein-Coupled Receptor Assay for guinea pig Opioid, Kappa 1 Receptor (OpiateK) (AID 2283252);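 further: radioligand displacement from kappa opioid receptor in guinea pig cerebellar membranes; active means reduced radioligand binding relative to DMSO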
In short: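 Radioligand competition binding using guinea pig cerebellum membrane fraction; 2 h exposure; filter radiodetection. Single concentration 25 uM (duplicate), follow-up concentration-response for actives.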

[3] = target: rat Monoamine Oxidase, MAO-B, Peripheral (MAOBP), Maob (gene 25750) (UniProt P19643); assay: NVS_ENZ_rMAOBP: NovaScreen (NVS) Enzymatic Assay for rat Monoamine Oxidase, MAO-B, Peripheral (MAOBP) (AID 2283242)
Method: NVS_ENZ_rMAOBP is a biochemical, single-readout assay that uses extracted gene-proteins from Rat brain in a tissue-based cell-free assay. Measurements were taken 1.17 hours after chemical dosing in a 96-well plate.NVS_ENZ_rMAOBP is one of one assay component(s) measured or calculated from the NVS_ENZ_rMAOBP assay. It is designed to make measurements of enzyme activity, a form of enzyme reporter, as detected with scintillation counting signals by Lysate-based radiodetection technology.Data from the assay component NVS_ENZ_rMAOBP was analyzed into 1 assay endpoint. This assay endpoint, NVS_ENZ_rMAOBP, was analyzed in the positive analysis fitting direction relative to DMSO as the negative control and baseline of activity. Using a type of enzyme reporter, loss-of-signal activity can be used to understand changes in the enzymatic activity as they relate to the gene Maob. Furthermore, this assay endpoint can be referred to as a primary readout, because this assay has produced multiple assay endpoints where this one serves a enzymatic activity function. To generalize the intended target to other relatable targets, this assay endpoint is annotated to the oxidoreductase intended target family, where the subfamily is monoamine oxidase.
Binding assays used specific radioligands (tritiated, iodinated) with non-radioactive competitive displacement ligands in agonist or antagonist protocols (as indicated) and various reference compounds and inhibitors to titrate specific binding to receptors and transporters. Most enzyme assays (CYPs, kinases, phosphatases, proteases, HDACs) used recombinant protein and specific substrates (fluorescence mostly, some colorimetric and radioactive) and inhibitors, followed by a biochemical separation of substrate and product. All assays for the biochemical HTS were initially run in duplicate at a single concentration (10 uM for CYP450 assays and 25 uM for all others). Assay-chemical combinations meeting a pre-defined threshold (e.g., 30% inhibition and other criteria defined below) were then run in singleton concentration-response format with maximum concentration of 20 uM for CYPs and 50 uM for all others. Each assay was run with positive and negative controls, and concurrent controls on every plate. The follow-up (secondary) screen tested active chemical-pairs in concentration series, as well as a few additional assays not tested in the primary screen, some selected negative inactives, and several cases re-run in the concentration series for confirmatory purposes.

[4] = tested on: guinea pig Leukotriene B4 Receptor (LTB4), gene 100379538; assay: NVS_GPCR_gLTB4: NovaScreen (NVS) G Protein-Coupled Receptor Assay for guinea pig Leukotriene B4 Receptor (LTB4) (AID 2283247)
In short: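 Membranes from guinea pig spleen incubated 2 h with radioligand and compound; bound counts measured by filtration and scintillation. Screened first at 25 uM in duplicate, then actives titrated to a 50 uM top concentration relative to DMSO.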

[5] = tested on: rat Monoamine Oxidase, MAO-A, Central (MAOAC), gene 29253; assay: NVS_ENZ_rMAOAC: NovaScreen (NVS) Enzymatic Assay for rat Monoamine Oxidase, MAO-A, Central (MAOAC) (AID 2283243);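 further: potency refers to inhibition seen as signal drop below DMSO baseline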
In short: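 Lysate-based radiometric enzyme assay using rat brain tissue; 1.5 h treatment; 25 uM single-point duplicate screen, concentration-response follow-up; loss of signal versus DMSO.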

[6] = target: human Serotonin, 5-Hydroxytryptamine Receptor 6 (5HT6), HTR6 (gene 3362) (UniProt P50406); assay: NVS_GPCR_h5HT6: NovaScreen (NVS) G Protein-Coupled Receptor Assay for human Serotonin, 5-Hydroxytryptamine Receptor 6 (5HT6) (AID 2283253)
In short: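 Filter scintillation counting of radioligand displacement from HEK293-expressed 5HT6, 1 hour post-dose, with loss of signal relative to DMSO. Single 25 uM duplicates first, with concentration series for confirmation.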

[7] = target: human Serotonin, 5-Hydroxytryptamine Receptor 5A (5HT5A), HTR5A (gene 3361) (UniProt P47898); assay: NVS_GPCR_h5HT5A: NovaScreen (NVS) G Protein-Coupled Receptor Assay for human Serotonin, 5-Hydroxytryptamine Receptor 5A (5HT5A) (AID 2283251)
In short: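 Membranes from HEK293 cells, radioligand binding read by filtration and scintillation after 1 h. Single-concentration duplicate testing at 25 uM, then concentration-response for actives; positive-direction fitting relative to DMSO.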

[8] = target: human Adenosine A1 Receptor (AdoRA1), ADORA1 (gene 134) (UniProt P30542); assay: NVS_GPCR_hAdoRA1: NovaScreen (NVS) G Protein-Coupled Receptor Assay for human Adenosine A1 Receptor (AdoRA1) (AID 2283254)
In short: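 Hum. cortical membranes + radioligand, cmpd 1 h; filtration, scintillation count. Readout = decrease vs DMSO. Primary 25 uM dup; hits → conc. series.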

[9] = target: human Serotonin, 5-Hydroxytryptamine Receptor 7 (5HT7), HTR7 (gene 3363) (UniProt P34969); assay: NVS_GPCR_h5HT7: NovaScreen (NVS) G Protein-Coupled Receptor Assay for human Serotonin, 5-Hydroxytryptamine Receptor 7 (5HT7) (AID 2283255);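 further: hits reduce specific radioligand binding relative to DMSO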
In short: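 Filter-bound radioactivity counted after 1 h, with loss of specific radioligand binding fitted against DMSO. Membrane protein came from CHO cells expressing human 5HT7. Chemicals were tested first at 25 uM in duplicate, then in concentration series if active.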

[10] = target: Adenosine receptor A1 (Bos taurus) (UniProt P28190); assay: NVS_GPCR_bAdoR_NonSelective: NovaScreen (NVS) G Protein-Coupled Receptor Assay for bovine Adenosine Receptor (AdoR), Non-selective Binding (AID 2283244)
In short: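 Cell-free binding with membranes from bovine striatum: radioligand displaced by test chemical, read after 1 h by filtration and scintillation. Single-point 25 uM duplicate primary, 50 uM top concentration in follow-up curves, DMSO baseline.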

[11] = target: guinea pig Leukotriene D4 Receptor (LTD4), CYSLTR1 (gene 100135514) (UniProt Q2NNR5); assay: NVS_GPCR_gLTD4: NovaScreen (NVS) G Protein-Coupled Receptor Assay for guinea pig Leukotriene D4 Receptor (LTD4) (AID 2283248)
In short: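 Guinea pig lung membrane preparation; bound radioligand measured by filter scintillation after 1 h, loss of signal versus DMSO marking displacement. Compounds tested at 25 uM in duplicate, hits retested to max 50 uM.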

[12] = target: human Adenosine A2a Receptor (AdoRA2a), ADORA2A (gene 135) (UniProt P29274); assay: NVS_GPCR_hAdoRA2a: NovaScreen (NVS) G Protein-Coupled Receptor Assay for human Adenosine A2a Receptor (AdoRA2a) (AID 2283256)
In short: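 HEK293-derived receptor preparation, radioligand displacement, 1.5 h, filtration + scintillation read. Loss of bound signal scored vs DMSO. Single-point 25 uM in duplicate first, then concentration-response for actives.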

[13] = target: human Adrenergic, Alpha 2c Receptor (Adra2C), ADRA2C (gene 152) (UniProt P18825); assay: NVS_GPCR_hAdra2C: NovaScreen (NVS) G Protein-Coupled Receptor Assay for human Adrenergic, Alpha 2c Receptor (Adra2C) (AID 2283259)
In short: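 Screened first in duplicate at 25 uM, with actives then run as concentration series. Membranes from Sf9 cells were exposed for 1 h, and displacement of radioligand was counted after filtration, using DMSO as baseline.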

[14] = target: human Adrenergic, Beta 1 Receptor (Adrb1), ADRB1 (gene 153) (UniProt P08588); assay: NVS_GPCR_hAdrb1: NovaScreen (NVS) G Protein-Coupled Receptor Assay for human Adrenergic, Beta 1 Receptor (Adrb1) (AID 2283258)
In short: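 Membranes/protein extracted from human neuroepithelioma cells, radioligand competition binding read by filtration and scintillation 2 h post-dose. Single 25 uM duplicate screen, then concentration-response follow-up; DMSO as negative control.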

[15] = target: human Dopamine Receptor D4.4 (DRD4.4), DRD4 (gene 1815) (UniProt P21917); assay: NVS_GPCR_hDRD4.4: NovaScreen (NVS) G Protein-Coupled Receptor Assay for human Dopamine Receptor D4.4 (DRD4.4) (AID 2283264)
In short: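 Filter-binding assay with a tritiated or iodinated ligand, cell-free receptor prepared from CHO, 1 hour. Loss of bound radioactivity versus DMSO; single 25 uM duplicate screen, then concentration-response for actives.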

[16] = target: human Adrenergic, Beta 3 Receptor (Adrb3), ADRB3 (gene 155) (UniProt P13945); assay: NVS_GPCR_hAdrb3: NovaScreen (NVS) G Protein-Coupled Receptor Assay for human Adrenergic, Beta 3 Receptor (Adrb3) (AID 2283262)
In short: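 A cell-free filter binding assay read by scintillation counting, with displacement of a specific radioligand measured after 1 hour. The receptor source was SK-N-MC extracts (cells pretreated with isoproterenol and 8-bromo-cAMP). Compounds were first tested at 25 uM in duplicate and then in concentration series.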

human Serotonin, 5-Hydroxytryptamine Receptor 5A (5HT5A), HTR5A (gene 3361), sequence (P47898 whole entry, looked up): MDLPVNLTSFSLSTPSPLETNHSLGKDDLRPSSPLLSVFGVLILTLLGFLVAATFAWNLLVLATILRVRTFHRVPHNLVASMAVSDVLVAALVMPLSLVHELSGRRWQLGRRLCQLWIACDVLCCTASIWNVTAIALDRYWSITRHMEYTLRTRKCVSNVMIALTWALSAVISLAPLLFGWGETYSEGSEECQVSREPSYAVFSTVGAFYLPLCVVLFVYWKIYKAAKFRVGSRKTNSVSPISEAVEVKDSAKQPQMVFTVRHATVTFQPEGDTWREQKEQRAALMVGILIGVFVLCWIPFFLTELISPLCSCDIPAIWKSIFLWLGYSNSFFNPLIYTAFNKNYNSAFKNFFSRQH
human Adenosine A1 Receptor (AdoRA1), ADORA1 (gene 134), sequence (P30542 whole entry, looked up): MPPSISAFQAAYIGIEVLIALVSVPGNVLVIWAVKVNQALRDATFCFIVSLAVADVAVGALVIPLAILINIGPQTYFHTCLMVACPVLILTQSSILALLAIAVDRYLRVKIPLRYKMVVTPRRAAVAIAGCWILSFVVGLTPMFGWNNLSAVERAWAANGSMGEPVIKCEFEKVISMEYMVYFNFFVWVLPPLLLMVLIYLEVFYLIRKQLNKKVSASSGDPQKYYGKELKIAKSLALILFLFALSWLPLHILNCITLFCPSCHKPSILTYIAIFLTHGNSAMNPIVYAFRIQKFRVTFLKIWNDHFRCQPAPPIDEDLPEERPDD
rat Monoamine Oxidase, MAO-B, Peripheral (MAOBP), Maob (gene 25750), sequence (P19643 whole entry, looked up): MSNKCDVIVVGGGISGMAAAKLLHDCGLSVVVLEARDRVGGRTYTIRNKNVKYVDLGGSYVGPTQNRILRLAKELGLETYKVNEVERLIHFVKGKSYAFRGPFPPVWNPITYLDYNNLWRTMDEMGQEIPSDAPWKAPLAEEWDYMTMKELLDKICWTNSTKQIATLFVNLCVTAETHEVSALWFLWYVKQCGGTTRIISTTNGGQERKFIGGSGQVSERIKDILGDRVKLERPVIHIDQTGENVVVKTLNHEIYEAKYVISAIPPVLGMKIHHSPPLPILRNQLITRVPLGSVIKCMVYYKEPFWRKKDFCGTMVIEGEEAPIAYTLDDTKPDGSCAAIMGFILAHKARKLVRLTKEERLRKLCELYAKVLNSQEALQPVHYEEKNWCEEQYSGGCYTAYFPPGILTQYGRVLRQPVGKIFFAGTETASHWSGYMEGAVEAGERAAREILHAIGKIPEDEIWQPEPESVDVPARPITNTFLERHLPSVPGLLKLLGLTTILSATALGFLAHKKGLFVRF
Adenosine receptor A1 (Bos taurus), sequence (P28190 whole entry, looked up): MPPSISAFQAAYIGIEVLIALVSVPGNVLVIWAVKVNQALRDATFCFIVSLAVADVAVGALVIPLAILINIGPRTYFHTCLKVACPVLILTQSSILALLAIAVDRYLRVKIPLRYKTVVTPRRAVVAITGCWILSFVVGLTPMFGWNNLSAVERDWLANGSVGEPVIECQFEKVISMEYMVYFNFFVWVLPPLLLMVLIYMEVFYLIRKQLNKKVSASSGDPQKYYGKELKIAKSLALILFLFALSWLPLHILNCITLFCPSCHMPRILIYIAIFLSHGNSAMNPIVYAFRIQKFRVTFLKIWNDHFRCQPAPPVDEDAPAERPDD
guinea pig Opioid, Kappa 1 Receptor (OpiateK), OPRK1 (gene 100135587), sequence (P41144 whole entry, looked up): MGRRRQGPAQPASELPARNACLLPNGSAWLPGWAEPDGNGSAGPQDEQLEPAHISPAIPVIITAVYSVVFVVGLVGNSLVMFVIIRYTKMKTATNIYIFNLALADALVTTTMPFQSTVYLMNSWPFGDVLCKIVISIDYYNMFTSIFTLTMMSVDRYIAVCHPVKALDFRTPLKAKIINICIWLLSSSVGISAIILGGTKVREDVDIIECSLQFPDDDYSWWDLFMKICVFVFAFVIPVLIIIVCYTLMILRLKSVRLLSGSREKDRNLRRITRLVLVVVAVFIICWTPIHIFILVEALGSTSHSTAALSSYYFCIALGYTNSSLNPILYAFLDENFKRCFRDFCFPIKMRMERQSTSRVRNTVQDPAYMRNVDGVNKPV
human Serotonin, 5-Hydroxytryptamine Receptor 6 (5HT6), HTR6 (gene 3362), sequence (P50406 whole entry, looked up): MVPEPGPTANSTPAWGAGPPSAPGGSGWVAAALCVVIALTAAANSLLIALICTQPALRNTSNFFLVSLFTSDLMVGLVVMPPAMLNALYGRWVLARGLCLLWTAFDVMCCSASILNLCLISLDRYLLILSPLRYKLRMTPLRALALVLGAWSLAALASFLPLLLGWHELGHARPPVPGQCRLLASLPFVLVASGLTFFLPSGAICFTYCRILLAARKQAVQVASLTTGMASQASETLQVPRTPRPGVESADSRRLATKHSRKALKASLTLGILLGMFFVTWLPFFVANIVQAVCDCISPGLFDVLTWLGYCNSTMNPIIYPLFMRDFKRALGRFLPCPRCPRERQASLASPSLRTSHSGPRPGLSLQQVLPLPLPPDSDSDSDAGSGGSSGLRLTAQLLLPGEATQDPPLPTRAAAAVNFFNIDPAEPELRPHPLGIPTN
human Serotonin, 5-Hydroxytryptamine Receptor 7 (5HT7), HTR7 (gene 3363), sequence (P34969 whole entry, looked up): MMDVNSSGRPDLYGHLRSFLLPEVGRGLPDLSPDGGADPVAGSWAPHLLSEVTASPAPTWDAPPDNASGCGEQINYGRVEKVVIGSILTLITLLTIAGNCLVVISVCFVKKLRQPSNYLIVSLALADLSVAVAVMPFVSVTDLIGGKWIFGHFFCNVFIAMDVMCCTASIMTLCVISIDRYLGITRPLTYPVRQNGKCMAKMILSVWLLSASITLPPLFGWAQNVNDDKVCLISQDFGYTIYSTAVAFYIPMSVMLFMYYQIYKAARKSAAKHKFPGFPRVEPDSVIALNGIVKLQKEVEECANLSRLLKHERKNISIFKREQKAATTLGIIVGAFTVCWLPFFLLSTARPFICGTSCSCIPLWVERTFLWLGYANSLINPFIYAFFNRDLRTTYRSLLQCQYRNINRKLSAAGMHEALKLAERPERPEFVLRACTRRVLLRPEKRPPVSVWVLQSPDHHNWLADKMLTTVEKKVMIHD
human Adenosine A2a Receptor (AdoRA2a), ADORA2A (gene 135), sequence (P29274 whole entry, looked up): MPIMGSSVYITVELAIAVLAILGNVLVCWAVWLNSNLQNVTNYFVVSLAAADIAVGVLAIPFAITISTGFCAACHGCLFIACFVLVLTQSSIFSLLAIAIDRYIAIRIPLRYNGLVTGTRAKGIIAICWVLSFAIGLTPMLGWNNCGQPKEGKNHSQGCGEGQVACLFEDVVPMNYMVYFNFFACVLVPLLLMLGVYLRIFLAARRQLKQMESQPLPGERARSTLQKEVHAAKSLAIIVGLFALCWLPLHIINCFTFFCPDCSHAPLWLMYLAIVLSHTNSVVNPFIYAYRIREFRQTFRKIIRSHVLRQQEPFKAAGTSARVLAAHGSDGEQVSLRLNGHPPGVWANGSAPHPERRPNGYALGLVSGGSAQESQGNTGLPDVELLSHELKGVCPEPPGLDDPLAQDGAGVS
guinea pig Leukotriene D4 Receptor (LTD4), CYSLTR1 (gene 100135514), sequence (Q2NNR5 whole entry, looked up): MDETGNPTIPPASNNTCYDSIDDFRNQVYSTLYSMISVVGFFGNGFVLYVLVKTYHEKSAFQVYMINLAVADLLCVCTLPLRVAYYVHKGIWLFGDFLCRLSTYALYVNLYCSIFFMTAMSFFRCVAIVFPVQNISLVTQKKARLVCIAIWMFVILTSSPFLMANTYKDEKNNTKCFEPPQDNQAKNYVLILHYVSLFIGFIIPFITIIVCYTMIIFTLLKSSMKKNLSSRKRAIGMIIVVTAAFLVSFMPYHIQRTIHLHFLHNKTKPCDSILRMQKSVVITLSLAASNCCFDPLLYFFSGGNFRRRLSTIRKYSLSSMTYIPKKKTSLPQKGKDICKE
human Adrenergic, Alpha 2c Receptor (Adra2C), ADRA2C (gene 152), sequence (P18825 whole entry, looked up): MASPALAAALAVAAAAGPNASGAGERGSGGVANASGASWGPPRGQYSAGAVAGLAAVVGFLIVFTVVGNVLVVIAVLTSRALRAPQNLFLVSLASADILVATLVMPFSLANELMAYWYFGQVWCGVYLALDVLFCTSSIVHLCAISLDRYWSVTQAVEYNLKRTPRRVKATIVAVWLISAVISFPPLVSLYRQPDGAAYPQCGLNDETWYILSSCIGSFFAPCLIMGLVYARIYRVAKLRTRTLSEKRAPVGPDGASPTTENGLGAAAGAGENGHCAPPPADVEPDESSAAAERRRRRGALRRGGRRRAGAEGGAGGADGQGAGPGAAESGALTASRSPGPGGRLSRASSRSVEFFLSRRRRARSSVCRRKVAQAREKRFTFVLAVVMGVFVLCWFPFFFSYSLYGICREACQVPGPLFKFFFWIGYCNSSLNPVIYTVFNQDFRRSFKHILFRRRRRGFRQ
human Dopamine Receptor D4.4 (DRD4.4), DRD4 (gene 1815), sequence (P21917 whole entry, looked up): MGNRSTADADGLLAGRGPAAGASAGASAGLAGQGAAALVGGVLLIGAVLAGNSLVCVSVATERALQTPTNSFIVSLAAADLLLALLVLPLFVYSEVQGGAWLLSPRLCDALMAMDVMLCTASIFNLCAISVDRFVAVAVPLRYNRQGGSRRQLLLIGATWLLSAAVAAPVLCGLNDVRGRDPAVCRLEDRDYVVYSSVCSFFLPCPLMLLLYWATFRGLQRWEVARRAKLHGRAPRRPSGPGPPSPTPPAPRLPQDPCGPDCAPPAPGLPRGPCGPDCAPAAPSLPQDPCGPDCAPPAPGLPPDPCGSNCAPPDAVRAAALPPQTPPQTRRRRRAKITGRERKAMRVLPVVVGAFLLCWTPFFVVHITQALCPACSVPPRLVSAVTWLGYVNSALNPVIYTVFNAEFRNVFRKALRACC
human Adrenergic, Beta 1 Receptor (Adrb1), ADRB1 (gene 153), sequence (P08588 whole entry, looked up): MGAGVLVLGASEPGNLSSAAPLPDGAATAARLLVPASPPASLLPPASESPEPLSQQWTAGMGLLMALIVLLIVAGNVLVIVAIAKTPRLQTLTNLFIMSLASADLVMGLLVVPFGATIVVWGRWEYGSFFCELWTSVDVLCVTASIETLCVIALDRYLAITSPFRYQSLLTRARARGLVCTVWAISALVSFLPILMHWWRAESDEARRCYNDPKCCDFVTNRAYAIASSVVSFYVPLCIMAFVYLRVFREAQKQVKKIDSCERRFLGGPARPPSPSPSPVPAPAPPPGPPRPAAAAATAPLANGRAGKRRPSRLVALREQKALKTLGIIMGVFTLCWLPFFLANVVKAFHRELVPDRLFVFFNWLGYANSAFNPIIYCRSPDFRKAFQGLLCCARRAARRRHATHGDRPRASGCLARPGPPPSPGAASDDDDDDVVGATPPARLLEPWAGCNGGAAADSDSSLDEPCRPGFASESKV

**Q.** Which results are given for `O=C(N[C@H]1CN2CCC1CC2)c1cc2ccoc2cn1`?
**A.** outcome [1]: inactive; outcome [2]: inactive

**Q.** Which outcome [3] does the source give for `CC1=C2C[C@H]3[C@@H](CC=C4C[C@@H](O)CC[C@@]43C)[C@@H]2CC[C@]12O[C@@H]1C[C@H](C)CN[C@H]1[C@H]2C` here?
**A.** The outcome was “inactive”.

**Q.** And the AC50 [2]?
**A.** The AC50 was 1.33 µM (active).

**Q.** Which AC50 [4] does the source give for `O=S(=O)(O)C(F)(F)C(F)(F)C(F)(F)C(F)(F)C(F)(F)C(F)(F)F` here?
**A.** The AC50 was 10.8 µM (active).

**Q.** Which results are given for `Oc1ccc(Cl)cc1Cl`?
**A.** outcome [5]: inactive; outcome [6]: inactive

**Q.** Which AC50 [5] does the source give for `Nc1ccc(-c2ccc(N)cc2)cc1` here?
**A.** Its AC50 is 16.6 µM (active).

**Q.** With `CCC(C)(c1ccc(O)cc1)c1ccc(O)cc1` as the compound, how does the AC50 [4] read?
**A.** Its AC50 is 6.38 µM (active).

**Q.** And the AC50 [7]?
**A.** The AC50 was 13.4 µM (active).

**Q.** And the outcome [2]?
**A.** Its outcome is “inactive”.

**Q.** What about the AC50 [6] of the same compound?
**A.** The AC50 was 6.29 µM (active).

**Q.** What about the AC50 [8] of the same compound?
**A.** The AC50 was 25 µM (active).

**Q.** What about the AC50 [9] of the same compound?
**A.** Its AC50 is 15.9 µM (active).

**Q.** For `Clc1ccc(Cl)cc1`, which outcome [10] is on record?
**A.** Its outcome is “inactive”.

**Q.** Which AC50 [5] does the source give for `Oc1c(Cl)c(Cl)c(Cl)c(Cl)c1Cl` here?
**A.** The AC50 was 15.5 µM (active).

**Q.** What about the outcome [10] of the same compound?
**A.** The outcome was “inactive”.

**Q.** And the outcome [11]?
**A.** The outcome was “inactive”.

**Q.** What about the AC50 [2] of the same compound?
**A.** The AC50 was 12.6 µM (active).

**Q.** And the outcome [2]?
**A.** Its outcome is “inactive”.

**Q.** What about the outcome [8] of the same compound?
**A.** The outcome was “inactive”.

**Q.** And the AC50 [12]?
**A.** Its AC50 is 13.1 µM (active).

**Q.** What does the source list for `CC(C)(c1ccccc1)c1ccc(O)cc1`?
**A.** outcome [3]: inactive; AC50 [4]: 7.09 µM (active); AC50 [7]: 25 µM (active); AC50 [6]: 4.96 µM (active); AC50 [8]: 9.28 µM (active); AC50 [13]: 9.37 µM (active)

**Q.** Which results are given for `O=C(O)C(F)(F)C(F)(F)C(F)(F)C(F)(F)C(F)(F)C(F)(F)C(F)(F)C(F)(F)C(F)(F)F`?
**A.** outcome [10]: inactive; AC50 [4]: 11.6 µM (active); outcome [11]: inactive; AC50 [7]: 20.7 µM (active); AC50 [9]: 16.4 µM (active); AC50 [12]: 7.6 µM (active); AC50 [14]: 21.3 µM (active); AC50 [13]: 10.9 µM (active); AC50 [15]: 25 µM (active)

**Q.** With `Cc1cc(O)ccc1Cl` as the compound, how does the AC50 [3] read?
**A.** Its AC50 is 25 µM (active).

**Q.** And the AC50 [5]?
**A.** Its AC50 is 18.5 µM (active).

**Q.** With `c1cc2ccc3cccc4ccc(c1)c2c34` as the compound, how does the outcome [16] read?
**A.** Its outcome is “inactive”.
